In this assay the test system is MDA-MB-468 breast. As to the kind of experiment: NCI-60 one-dose screen, 48 h (100 = growth as untreated, 0 = no growth, -100 = all killed). As to conditions: 10 µM unless noted.

Compounds without any hit were thinned out: in the full panel of roughly 83,000, 20% have a hit.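 A percent growth of 40 corresponds to 60% growth inhibition; 0 means no net growth; -100 means all cells died. Active threshold: below 10.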 Unmarked numbers belong to inactive results. Active and inactive are the calls of the source.

Turning to `CCN(CC)CCSCCN(CC)CC`, the growth is 93.4%.
To `COc1c(F)cc(-n2c(C(=O)N3CC(F)C3)cc3cccnc32)cc1F` belongs 98.4%.
In the case of `CC(=O)c1sc(Nc2cccc(Nc3nc(C)c(C)s3)c2)nc1C` it was 55%; in that of `COCC[C@H]1CCC/C=C/[C@@H]2C[C@H](O)C[C@H]2[C@H](O)/C=C/C(=O)O1`, -50.7% (active).
To `Cc1c(Nc2nnc(SCC(=O)Nc3sc4c(c3C#N)CCCC4)s2)c(=O)n(-c2ccccc2)n1C` belongs 107%; to `Fc1ccc2nc(-c3cc(-c4ccc5c(c4)OCO5)n[nH]3)[nH]c2c1`, 46.7%; to `C[C@H](NC(=O)c1c(N)nn2cccnc12)c1cc2cccc(C#Cc3cnn(C)c3)c2c(=O)n1-c1ccccc1`, -21.2% (active).
As for `COc1cc2nc(-c3ccc(Cl)cc3)cc(OCCCN3CCCCC3)c2cc1OC`, the growth is 47.7%.
Take `N=C(N)c1ccc(-c2ccc(-c3cccs3)s2)nc1`: the growth was -51% (active).
In the case of `CC(=O)NC(C)(C)C(=O)N1CCC[C@H]1C(=O)NC(C)(C)C(=O)N[C@@H](C)C(=O)NC(C)(C)C(=O)NC(C)(C)C(=O)N[C@@H](CCC(N)=O)C(=O)NC(C)(C)C(=O)N[C@H](C(=O)NC(C)(C)C(=O)NCC(=O)N[C@@H](CC(C)C)C(=O)NC(C)(C)C(=O)N1CCC[C@H]1C(=O)N[C@H](C(=O)NC(C)(C)C(=O)NC(C)(C)C(=O)N[C@@H](CCC(N)=O)C(=O)N[C@@H](CCC(N)=O)C(=O)N[C@H](CO)Cc1ccccc1)C(C)C)C(C)C` it was -1.54% [4.25 µM] (active); in that of `Cc1cc(-c2ccc(N=Nc3c(S(=O)(=O)O)cc4cc(S(=O)(=O)O)cc(N)c4c3O)c(C)c2)ccc1N=Nc1cc(S(=O)(=O)O)c2ccccc2c1O`, 105%.
As to `COc1ccc(O)c(N=Nc2nccs2)c1`, the growth was 17.5%.
`CC(=O)OCC1OC(OC2C(COC(C)=O)OC(OCCC[S-])C(OC(C)=O)C2OC(C)=O)C(OC(C)=O)C(OC(C)=O)C1OC(C)=O.[Au+].c1ccc(CN2[CH-]N(Cc3ccccc3)C(c3ccccc3)=C2c2ccccc2)cc1` (stereo not drawn): the growth is 10.2%.
On to `O=C1OCC2=C1C(c1ccc(Cl)c(Cl)c1)c1cc3c(cc1N2CCO)OCCO3` (stereo not drawn), for which the growth is 23.5%.
Take `c1ccc2c(NCCCn3ccnc3)c3oc4ccccc4c3nc2c1`: the growth was -8.65% (active).
To `CN(C)CCn1c2ccc(N)cc2c2nc3ccccc3nc21` belongs 23.7%.
In the case of `NS(=O)(=O)c1ccc(Nc2nc(N/N=C/c3ccc(Cl)cc3)nc(Nc3ccccc3)n2)cc1` it was 66.6%.
To `COc1ccc(C(=O)c2cc(OC)c(OC)c(OC)c2)cc1/C=C/C(=O)c1ccc2c(c1)OCO2` belongs 9.38% (active).
Take `Nc1c(C(=O)Nc2ccc(Cl)cc2)sc2nc(-c3cnccn3)cc(-c3cccs3)c12`: the growth was 82%.
In the case of `COc1ccc2cnc(N)c(C#Cc3cc(C(=O)Nc4ccc(CN5CCN(C)CC5)c(C(F)(F)F)c4)cnc3C)c2c1` it was 91.2%.
As to `COc1ccc(-n2c(=S)sc3c(Cl)nc(C)nc32)c(OC)c1`, the growth was -19.6% (active).
To `O=S(=O)(NCCCNc1cc(-c2cn(-c3ccccc3)nc2-c2cccc(O)c2)ccn1)c1ccc(C(F)(F)F)cc1` belongs 3.04% (active).
To `NS(=O)(=O)c1cc2c(cc1Cl)NC=NS2(=O)=O` belongs 108%.
Take `Cc1ccc(S(N)(=O)=O)cc1Cl`: the growth is 111%.
To `CC1(C)CC[C@]2(C(=O)O)CC[C@]3(C)C(=CC[C@@H]4[C@@]5(C)C/C(=C/c6ccco6)C(=O)C(C)(C)[C@@H]5CC[C@]43C)[C@@H]2C1` belongs -3.74% [100 µM] (active).
In the case of `IC(I)I`, the growth was 106%.
To `O=C(Nc1ccc2c(O)cc(S(=O)(=O)O)cc2c1)c1ccc([N+](=O)[O-])cc1` belongs 95.4%; to `COc1cccc(C(=O)O)c1OC`, 105%.
As to `O=C(c1ccc(O)cc1)c1ccc(O)cc1`, the growth was 110%.
To `O=C1C(Nc2ccc(Cl)cc2)=C(I)C(=O)c2ncccc21` belongs -72.3% (active).
As to `Cc1ccc2nc(-c3ccc(C(=O)N/N=C/c4ccc([N+](=O)[O-])cc4)cc3)[nH]c2c1`, the growth was 113%.
In the case of `Cc1c(NC(=O)OC[C@@H]2COCCN2)cn2ncnc(Nc3ccc4c(cnn4Cc4cccc(F)c4)c3)c12` it was -53.7% (active); in that of `CCOC(=O)CSc1nc2sc3c(c2c(=O)n1-c1ccc([N+](=O)[O-])cc1)CCCCC3`, 56.6%.

The values are drawn from PubChem BioAssay (NCI).
